Data on six compounds can be found in PubChem BioAssay (Tox21).

Assay [1] can be described thus: qHTS assay to identify small molecule antagonists of the estrogen related receptor (ERR) signaling pathway from Tox21 library - cell viability counter screen (AID 1224834). Further: nearly all actives have a fitted effect of over 30% in size. Further: potency means the concentration at half of the fitted maximal effect. Put shortly:
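Cytotoxicity of test substances is gauged in the same ERR cells used for the antagonist screen, after 17.5 h of compound treatment at 37 C, by CellTiter-Fluor fluorescence measured after 30 min.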
(Quantitative high-throughput screening tests each substance at several concentrations.)

Assay [2] has as its target Luciferin 4-monooxygenase (Photinus pyralis) (UniProt P08659). Nature of the assay: qHTS assay to identify small molecule inhibitors of firefly luciferase (AID 1224835). Further: nearly all actives have a fitted effect of over 25% in size. In short, it runs like this: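 Inhibition of purified Photinus luciferase is measured by luminescence. Substrate levels (D-luciferin, ATP) sit at their KM values. Each compound is tested in a concentration series.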

Assay [3] is described as follows: qHTS assay to identify small molecule agonists of the constitutive androstane receptor (CAR) signaling pathway - cell viability counter screen (AID 1224836). Further: nearly all actives have a fitted effect of over 45% in size. Further: potency means the concentration at half of the fitted maximal effect. In short, it runs like this:
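Cell viability multiplexed with the CAR agonist screen: CellTiter-Fluor fluorescence after 23 hr at 37 C. HepG2-CYP2B6-hCAR cells got compounds at 15 concentrations with PK11195 at 0.75 uM final.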

The nature of assay [4]: qHTS assay to identify small molecule antagonists of the constitutive androstane receptor (CAR) signaling pathway - cell viability counter screen (AID 1224837). Further: nearly all actives have a fitted effect of over 45% in size. Further: potency means the concentration at half of the fitted maximal effect. Put shortly: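 Multiplexed cytotoxicity read-out for the CAR antagonist screen: double-stable HepG2-CYP2B6-hCAR cells co-treated with 50 nM CITCO (final) and compound over 15 concentrations, incubated 23 hr, then assessed by CellTiter-Fluor fluorescence.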

In assay [5] the target is Nuclear receptor subfamily 1 group I member 3 (Homo sapiens) (UniProt Q14994). Nature of the assay: qHTS assay to identify small molecule antagonists of the constitutive androstane receptor (CAR) signaling pathway (AID 1224838). Further: nearly all actives have a fitted effect of over 40% in size. Further: potency means the concentration at half of the fitted maximal effect. Put shortly: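 Compounds were titrated across 15 concentrations onto HepG2 cells double-stably expressing hCAR and a CYP2B6-2.2kb reporter, together with 50 nM CITCO (final). After 24 h at 37 C, luciferase activity was measured by luminescence.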
Chain of Nuclear receptor subfamily 1 group I member 3 (Homo sapiens) (Q14994 whole entry, looked up): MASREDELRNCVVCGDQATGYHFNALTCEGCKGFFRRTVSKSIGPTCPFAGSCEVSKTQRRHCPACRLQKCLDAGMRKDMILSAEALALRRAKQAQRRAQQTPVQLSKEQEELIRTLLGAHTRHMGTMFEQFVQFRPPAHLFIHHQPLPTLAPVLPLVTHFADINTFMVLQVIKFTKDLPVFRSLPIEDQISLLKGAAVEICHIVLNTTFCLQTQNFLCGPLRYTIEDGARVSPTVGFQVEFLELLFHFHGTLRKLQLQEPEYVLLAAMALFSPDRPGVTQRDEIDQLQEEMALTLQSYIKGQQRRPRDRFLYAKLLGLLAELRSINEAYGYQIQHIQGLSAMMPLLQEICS

The target is the same in assay [6]. Description: qHTS assay to identify small molecule agonists of the constitutive androstane receptor (CAR) signaling pathway (AID 1224839). Further: nearly all actives have a fitted effect of over 15% in size. Put shortly: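 Luminescent ONE-Glo read-out after 24 hr, 37 C exposure of double-stable HepG2-CYP2B6-hCAR reporter cells to a 15-point compound series, in the presence of 0.75 uM PK11195 (final).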
The nature of assay [7]: qHTS assay to identify small molecule antagonists of the estrogen related receptor signaling pathway with the pleiotropic PPARgamma coactivator (PGC) from Tox21 10K library - cell viability counter screen (AID 1224840; active means well fitted cell-killing curve with a large enough effect in the repeat runs, not every such curve was filed as active; further: nearly all actives have a fitted effect of over 40% in size; further: potency means the concentration at half of the fitted maximal effect). Put shortly: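 Step one, plate 2,000 PGC/ERR cells per well; step two, incubate 6 h at 37 C/5% CO2; step three, pin-transfer compounds; step four, incubate 17.5 h; step five, add CellTiter-Fluor and read fluorescence after 30 min.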

Assay [8] has as its target Thyrotropin receptor (Homo sapiens) (UniProt P16473). Description: qHTS assay to identify small molecule agonists of the thyroid stimulating hormone receptor (TSHR) signaling pathway (AID 1224843; calls by dose curve; further: nearly all actives have a fitted effect of over 45% in size). Put shortly:
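HEK293 cells stably bearing the thyrotropin receptor were plated at 800 cells/well and challenged with compound (30 min, RT). Accumulated cAMP was quantified via cAMP-d2 competing for cryptate-tagged antibody.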

The nature of assay [9]: qHTS assay to identify small molecule agonists of the hypoxia (HIF-1) signaling pathway - cell viability counter screen (AID 1224844; calls by dose curve; further: nearly all actives have a fitted effect of over 50% in size; further: potency means the concentration at half of the fitted maximal effect). Put shortly: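 Tox21 10K compounds were added to HRE-bla ME-180 cells (0.5% dialyzed FBS) and incubated 17 hrs at 37C; ATP-based CellTiter-Glo luminescence then reported cell viability in the same wells.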
A short description of assay [10]: qHTS assay to identify small molecule agonists of the hypoxia (HIF-1) signaling pathway (AID 1224846; active means well fitted activation curve with a large enough effect in the signal ratio in the repeat runs, not every such curve was filed as active; the % refers to the signal ratio). In short, it runs like this:
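Steps: seed ME-180 HRE-bla cells (2,000/well, 0.5% dialyzed FBS); incubate 5 hrs at 37C; pin-transfer compounds or DMSO; incubate 17 hrs; add LiveBLAzer B/G substrate CCF4-AM; measure reporter activation by FRET.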

Assay [11] in a line: qHTS assay to identify small molecule agonists of H2AX - cell viability counter screen (AID 1224847; calls by dose curve; further: nearly all actives have a fitted effect of over 30% in size; further: potency means the concentration at half of the fitted maximal effect). Put shortly: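 Counter-screen for viability: CellTiter-Glo ATP luminescence read after 3 h compound treatment (15-point titration, 0.76% DMSO final) of CHO-K1 cells at 37C, with 30 min room-temperature reagent incubation.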
Assay [12] in a line: qHTS RealTime-Glo MT Cell Viability Assay in HepG2 cells - 24 hour (AID 1224867). Further: nearly all actives have a fitted effect of over 50% in size. Further: potency means the concentration at half of the fitted maximal effect. In short, it runs like this:
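Compound treatment began 5 h after plating HepG2 cells (600/well) with NanoLuc luciferase and prosubstrate. Plates stayed at 37 C for 40 h; luminescence was captured at six time points, 0 h through 40 h.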

A short description of assay [13]: qHTS RealTime-Glo MT Cell Viability Assay in HEK293 cells - 32 hour (AID 1224868). Further: nearly all actives have a fitted effect of over 50% in size. Further: potency means the concentration at half of the fitted maximal effect. Put shortly: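 Quantitative high-throughput screen of the Tox21 10K library in HEK293: cells and RealTime-Glo reagents plated together, compound added at 5 h, luminescence monitored through 40 h at 37 C.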
Assay [14] is described as follows: A CellTox Green Cytotoxicity Assay to monitor cytotoxicity in HEK293 cells - 0 hour (AID 1224869). Further: nearly all actives have a fitted effect of over 50% in size. In short, it runs like this:
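Cytotoxicity was tracked continuously in HEK293 cells by a DNA-binding dye excluded from viable cells. Compounds were transferred in DMSO 5 h after seeding; fluorescence was recorded at intervals up to 40 h.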

Assay [15] in a line: qHTS RealTime-Glo MT Cell Viability Assay in HepG2 cells - 40 hour (AID 1224870). Further: nearly all actives have a fitted effect of over 50% in size. Further: potency means the concentration at half of the fitted maximal effect. In short, it runs like this:
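Real-time viability: cells seeded at 600 per well together with NanoLuc and cell-permeant prosubstrate, compounds added after 5 h incubation. Luminescence tracked at 0, 8, 16, 24, 32 and 40 h of exposure.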

A short description of assay [16]: qHTS assay to identify small molecule antagonists of the estrogen related receptor signaling pathway with the pleiotropic PPARgamma coactivator (PGC) from Tox21 10K library (AID 1224841; call rule not given here; further: potency means the concentration at half of the fitted maximal effect). Put shortly:
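Antagonism in this quantitative HTS is taken from loss of luciferase signal in PGC/ERR cells. Cells (2,000/well) are treated with compounds in DMSO after a 6 h settling period and read by One-Glo luminescence after 18 h.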

Assay [17] can be described thus: qHTS assay to identify small molecule agonists of H2AX (AID 1224845; active means well fitted activation curve with a large enough effect in the signal ratio in the repeat runs, not every such curve was filed as active; the % refers to the signal ratio). In short, it runs like this: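 Phospho-H2AX Ser139 measured by HTRF (ex 320 nm; em 665 and 620 nm) after 24 hr antibody incubation. Compounds, 15 concentrations, 0.76% DMSO, were applied to CHO-K1 cells for 3hr at 37C before lysis.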
Assay [18] is described as follows: qHTS assay to identify small molecule agonists of the estrogen related receptor (ERR) signaling pathway from Tox21 library (AID 1224849; calls by dose curve; further: nearly all actives have a fitted effect of over 15% in size). Conditions: ERR reporter cell line, ONE-Glo luciferase, 18 h; at 92.4 µM (top of the series) unless noted. Put shortly: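 Agonist signal is luciferase luminescence from an ERR reporter cell line treated 18 h at 37 C with DMSO-dissolved compounds, read 30 min after ONE-Glo addition at room temperature.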

A short description of assay [19]: qHTS assay to identify small molecule antagonists of the estrogen related receptor (ERR) signaling pathway from Tox21 library (AID 1224848). Further: nearly all actives have a fitted effect of over 50% in size. Further: potency means the concentration at half of the fitted maximal effect. In short, it runs like this: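 Reading was by luminescence 30 min after ONE-Glo addition. Before that, ERR cells at 2,000 per well had rested 6 h at 37 C/5% CO2 and then received pin-tooled compounds in DMSO for 18 h at 37 C.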

Assay [20] in a line: qHTS assay to identify small molecule agonists of the estrogen related receptor signaling pathway with the pleiotropic PPARgamma coactivator (PGC) from Tox21 10K library (AID 1224842). Further: nearly all actives have a fitted effect of over 15% in size. In short, it runs like this: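 Luminescence from One-Glo (30 min, room temperature) measured after PGC/ERR cells had 18 h at 37 C with pinned compound (23 nL in DMSO). Cells had been seeded at 2,000 per well and pre-incubated 6 h.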

Unmarked numbers belong to inactive results. Records with an inconclusive call do not appear. Activity calls are given as the source filed them. Unless noted, the call rests on the fitted dose curve; in most records, active means well fitted curve in the direction sought with a large enough effect in the repeat runs; inconclusive means weak or mixed curves; inactive means no such curve, though single readings can be large; an effect the other way counts as inactive or inconclusive.
On the % scale 0 is the no-effect control and ±100 the full control effect.

Chain of Thyrotropin receptor (Homo sapiens) (P16473 whole entry, looked up): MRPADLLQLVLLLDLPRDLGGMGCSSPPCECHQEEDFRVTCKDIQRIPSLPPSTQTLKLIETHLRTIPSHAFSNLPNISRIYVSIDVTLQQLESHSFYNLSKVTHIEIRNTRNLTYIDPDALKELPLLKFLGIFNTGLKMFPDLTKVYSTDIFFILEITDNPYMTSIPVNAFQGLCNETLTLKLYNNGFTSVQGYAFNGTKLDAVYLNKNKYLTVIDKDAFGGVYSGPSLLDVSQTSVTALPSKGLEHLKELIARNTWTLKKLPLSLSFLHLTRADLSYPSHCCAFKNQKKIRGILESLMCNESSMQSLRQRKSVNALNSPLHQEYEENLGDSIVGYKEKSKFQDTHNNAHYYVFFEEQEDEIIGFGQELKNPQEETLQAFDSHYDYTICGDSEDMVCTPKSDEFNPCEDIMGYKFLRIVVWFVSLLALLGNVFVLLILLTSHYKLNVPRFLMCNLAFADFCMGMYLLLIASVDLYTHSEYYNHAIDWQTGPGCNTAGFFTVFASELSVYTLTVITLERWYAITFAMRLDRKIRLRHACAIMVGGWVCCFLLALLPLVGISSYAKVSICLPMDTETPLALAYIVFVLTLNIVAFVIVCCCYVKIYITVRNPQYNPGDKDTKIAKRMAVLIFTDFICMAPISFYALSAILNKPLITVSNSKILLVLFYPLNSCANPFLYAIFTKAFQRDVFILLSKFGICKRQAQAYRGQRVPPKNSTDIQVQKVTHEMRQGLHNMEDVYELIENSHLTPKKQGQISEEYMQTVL
Chain of Luciferin 4-monooxygenase (Photinus pyralis) (P08659 whole entry, looked up): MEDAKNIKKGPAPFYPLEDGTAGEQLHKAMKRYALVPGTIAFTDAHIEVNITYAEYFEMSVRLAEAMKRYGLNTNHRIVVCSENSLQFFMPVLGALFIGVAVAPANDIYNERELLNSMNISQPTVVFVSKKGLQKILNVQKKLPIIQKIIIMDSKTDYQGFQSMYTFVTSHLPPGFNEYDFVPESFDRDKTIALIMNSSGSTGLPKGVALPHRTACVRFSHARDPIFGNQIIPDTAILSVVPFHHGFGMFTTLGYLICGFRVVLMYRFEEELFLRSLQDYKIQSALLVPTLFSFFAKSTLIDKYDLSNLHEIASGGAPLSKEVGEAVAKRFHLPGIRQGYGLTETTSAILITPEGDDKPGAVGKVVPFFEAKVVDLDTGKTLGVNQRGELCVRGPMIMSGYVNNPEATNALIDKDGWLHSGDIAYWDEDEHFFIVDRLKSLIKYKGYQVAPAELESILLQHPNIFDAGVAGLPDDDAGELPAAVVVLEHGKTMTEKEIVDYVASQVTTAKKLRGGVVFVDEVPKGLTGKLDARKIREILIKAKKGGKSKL

For the compound `COc1ccc(OC)c(CC(C)N)c1` (stereo not drawn), the Potency entry in [1], in [2], in assay [3], in [4], in assay [5] and in assay [6] was “inactive” throughout. Moreover, the Potency entry in [7], in assay [8], in [9], in [11], in assay [12] and in assay [13] was “inactive” in each case. Moreover, the Potency entry in assay [14] and in assay [15] was “inactive” throughout. Besides, the call in assay [10] was inactive.
With `C[C@H]1CC[C@@H]2[C@@H](C)[C@H]3[C@H](C[C@H]4[C@@H]5CC=C6CC(O[C@@H]7O[C@H](CO)[C@H](O)[C@H](O[C@@H]8O[C@H](CO)[C@@H](O)[C@H](O)[C@H]8O)[C@H]7O[C@H]7O[C@@H](C)[C@H](O)[C@@H](O)[C@H]7O)CC[C@]6(C)[C@H]5CC[C@]34C)N2C1` (stereo partly drawn), the Potency in assay [1] was 22.4 µM (active); in assay [3] it was 22.4 µM (active); in assay [4], 22.4 µM (active); in [5], 22.4 µM (active); in assay [7] it was 22.4 µM (active); in assay [9] it was 16 µM (active). The Potency was 32.9 µM (active) in assay [11], 50.6 µM (active) in assay [12], 14.3 µM (active) in [13] and 56.7 µM (active) in [15]. In addition, the Potency entry in assay [2], in assay [6], in [16] and in [17] was “inactive” in each case. Besides, the activity change, positive = activation in [18] is -50.4%.
For `C[C@@H]1CC[C@@]2(OC1)O[C@H]1[C@@H](O)[C@H]3[C@@H]4CC[C@H]5C[C@@H](O[C@@H]6O[C@H](CO)[C@H](O[C@@H]7O[C@H](CO)[C@@H](O)[C@H](O[C@@H]8OC[C@@H](O)[C@H](O)[C@H]8O)[C@H]7O[C@@H]7O[C@H](CO)[C@@H](O)[C@H](O[C@@H]8O[C@H](CO)[C@@H](O)[C@H](O)[C@H]8O)[C@H]7O)[C@H](O)[C@H]6O)[C@H](O)C[C@]5(C)[C@H]4CC[C@]3(C)[C@H]1[C@@H]2C`, the Potency in [1] was 20.5 µM (active); in [3], 23 µM (active); in [4], 25.8 µM (active); in assay [5], 29 µM (active); in [7], 20.5 µM (active); in assay [16], 40.9 µM (active). In addition, the Potency in [11] is 10.7 µM (active); in assay [19], 23 µM (active); in assay [12] it was 20.7 µM (active); in assay [13], 11.6 µM (active); in assay [15] it was 26.1 µM (active). Besides, the Potency entry in assay [2], in assay [6] and in assay [17] was “inactive” in each case. For the same compound, the activity change, positive = activation in assay [18] is -74.6%.
As for `CC(C)OS(C)(=O)=O`, the Potency entry in [1], in [2], in [3], in assay [4], in assay [5] and in assay [6] was “inactive” in each case. In addition, the Potency entry in [7], in assay [8], in [9], in assay [17], in assay [12] and in [13] was “inactive” each time. Besides, the Potency entry in [14] and in [15] was “inactive” each time. Moreover, the result in assay [10] was inactive.
In the case of `C=COCCCl`, the Potency entry in assay [1], in assay [2], in assay [3], in assay [4], in [5] and in assay [6] was “inactive” in each case. In addition, the Potency result in assay [7], in assay [16], in assay [20], in assay [8], in assay [9] and in [17] was “inactive” throughout. Also, the Potency result in assay [11], in assay [19], in [12], in assay [13] and in assay [14] was “inactive” in each case. Further, the compound was classed as inactive in [10]. Also, the activity change, positive = activation in assay [18] was 14.7%.
For `ClC1=C(Cl)[C@]2(Cl)[C@@H]3[C@@H](Cl)[C@@H](Cl)C[C@@H]3[C@@]1(Cl)C2(Cl)Cl`, the Potency entry in assay [1], in assay [2], in assay [3], in assay [4], in assay [5] and in [6] was “inactive” throughout. The Potency entry in assay [7], in assay [16], in assay [20], in assay [9], in assay [17] and in assay [11] was “inactive” in each case. For the same compound, the Potency entry in assay [19], in assay [12], in assay [13], in assay [14] and in assay [15] was “inactive” throughout. Besides, the compound was called inactive in [10]. Also, in [18], the activity change, positive = activation is 0.0857%.
